Screening results: PubChem BioAssay, National Center for Advancing Translational Sciences (NCATS)
Shown are actives, neighbours in structure and some others; about 7.2% of the full set was active somewhere.
Lassa entry inh: blocks Lassa virus binding to or entry into cells. actives 1.2% (n = 300,000). Potency, µM (highest dose often 37.9 µM), inactives show at the top dose activity change, negative = inhibition, actives largely listed as inhibitors. Lassa virus pseudotype entry inhibition, cell reporter. AID 540256; calls by dose curve; tested in HEK293 cells; further: nearly all actives have a fitted effect of over 50% in size
HCV inhibitor: inhibitors of hepatitis C virus infection. Huh7.5.1 HCVcc-Cre infection, luciferase reporter, 44 h. Potency, µM (doses to about 41.8 µM), for the others: at the top dose activity change, negative = inhibition, hits mostly inhibitors. actives 3.4% (n = 340,000). AID 651820
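Infectious HCV cell culture screen: compound-treated cells (1,000/well, pre-plated 4 h) are infected with HCVcc-Cre at roughly 0.5 moi and grown 44 h. Infection is quantified by luciferase signal after 15 min substrate incubation at room temperature.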
RE007 growth inh: less growth of the S. pombe RE007 Vpr strain | Potency, µM (top dose mostly 92.2 µM), for inactives: at the highest dose activity change, negative = less growth, hits mostly inhibitors | S. pombe RE007 Vpr strain, BacTiter-Glo ATP luminescence, 24 h | actives 0.21% (n = 360,000); active means well fitted falling curve with a large enough effect; inconclusive means small, poorly fitted or top-dose-only effect; inactive means no such curve, though single readings can be large or run the other way; further: nearly all actives have a fitted effect of over 50% in size
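Fission yeast strain RE007, carrying one chromosomally integrated HIV-1 vpr copy, was seeded at OD 0.01 in PMG+AL medium with 23 nL pinned compound. After 24 h at 30 °C and 99% humidity, viability was read by BacTiter-Glo luminescence.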
Sm TGR inh: S. mansoni TGR enzyme inhibition; Q962Y6; purified TGR, DTNB reduction, TNB absorbance 405 nm; Potency, µM (highest dose often 114 µM), for inactives: at the top dose activity change, negative = inhibition, most hits filed as inhibitors; actives 3% (n = 360,000); AID 485364; further: nearly all actives have a fitted effect of over 60% in size
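Kinetic colorimetric format: TGR-catalysed, NADPH-driven DTNB reduction monitored via TNB absorbance. Enzyme dispensed at 20 nM; compound exposure 15 min at room temperature before reaction start.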
FMDV inh: blocks foot and mouth disease virus | Potency, µM (top dose mostly 57.9 µM), for the others: at the top dose activity change, negative = inhibition, most hits filed as inhibitors | actives 1.2% (n = 410,000) | FMDV antiviral cell-based qHTS; calls by dose curve; tested in HEK293T cells; further: read-out not given here; nearly all actives have a fitted effect of over 45% in size
MARV entry inh: blocks Marburg virus binding to or entry into cells | Marburg virus pseudotyped entry inhibition, cell reporter | Potency, µM (top dose mostly 37.8 µM), inactives show at the top dose activity change, negative = inhibition, most hits filed as inhibitors | actives 1.8% (n = 300,000); calls by dose curve; tested in HEK293 cells
* = called active by the depositor; ? = inconclusive; . = not tested or not shown; [ ] = dose if it differs, or a comment. Unless noted, the call rests on the fitted dose curve; in most records, active means well fitted curve in the direction sought with a large enough effect; inconclusive means small, poorly fitted or top-dose-only effect, or another doubt; inactive means no such curve, though single readings can be large; an effect the other way counts as inactive or inconclusive. On the % scale 0 is the no-effect control and ±100 the full control effect; potency means the concentration at half of the fitted maximal effect.

SMILES	Lassa entry inh	HCV inhibitor	RE007 growth inh	Sm TGR inh	FMDV inh	MARV entry inh
O=C(Nc1nc(-c2ccc(S(=O)(=O)N3CCCC3)cc2)cs1)c1cccs1	?	?	-1%	-1%	?	?
COC(=O)c1ccc(CNC(=O)c2sccc2-c2ccccc2)cc1	?	?	10%	.	?	?
COCCn1c(C)cc(O)c(C(c2ccccc2Cl)N2CCN(c3ccccc3)CC2)c1=O (centres undefined)	2%[46.1 µM]	.	.	3.2µM*	-18%	.
CC(C)(C)n1nnnc1C(c1cccs1)N1CCN(c2ccccc2)CC1 (centres undefined)	?	3%	19%	-7%	0%	10%
CCOc1ccccc1OCCNC1CCCC1	-3%	-11%	5%	-14%	-5%	-1%
COC(=O)c1cc(O)cc(OC)c1Oc1cc(C)cc(O)c1C(=O)O	.	14%	1%	7.1µM*	0%	.
CCN1CCN(c2ccc(NC(=O)CCc3c(C)nc4c(-c5ccc(F)cc5)c(C)nn4c3C)cc2)CC1	.	2.5µM*	-4%	2%	-26%	.
Cc1cc(N2CCN(c3nc(-c4ccccc4)cs3)CC2)c2ccccc2n1	?	?	-7%	2%	28µM*	-15%
Cc1cccc(CN2CCc3c([nH]c4ccccc34)C2C(C)(C)C)n1 (centres undefined)	-1%[46.1 µM]	-31%	3%	16µM*	-3%	?
CCOC(=O)CNC(=O)CC(c1cc(OC)c(OC)c(OC)c1)N1Cc2ccccc2C1=O (centres undefined)	5%[46.1 µM]	.	.	-2%	-4%	.
CCCCN1C2=C(C(=O)CCC2)C(c2ccc(Cl)c(Cl)c2)C2=C1c1ccccc1C2=O (centres undefined)	2.3µM*	?	25%	-12%	5%	?
COc1ccc(CNC(=O)c2cccc(S(=O)(=O)N3CCCCC3)c2)cc1OC	.	6.3µM*	-10%	-6%	?	.
O=C1CC(N2CCN(c3nc4ccccc4s3)CC2)C(=O)N1Cc1cccs1 (centres undefined)	?	14µM*	-24%	11µM*	?	?
CCCc1nnc2n1N=C(c1ccc([N+](=O)[O-])cc1)CS2	2%	13%	1%	-27%	-15%	-11%
COC(=O)Nc1ccc2ccc3c(NC(=O)OC)ccc4ccc1c2c43	-2%	13µM*	4%	.	-16%	2%
COCCn1c(SCC(=O)Nc2cccnc2Cl)nc2ccccc21	.	-2%	3%	.	-22%	.
COc1cc(N2CCC(O)CC2)ccc1Nc1nnc(Cl)c(Nc2ccccc2S(C)(=O)=O)n1	.	?	-19%	.	20µM*	.
COCCn1c(Br)nc2c1c(=O)n(C)c(=O)n2C	11%[46.1 µM]	1%	-11%	?	15%	13%[46.1 µM]
COc1cccc(-c2sc3ccc(OC)cc3c2C#CCC(C)O)c1 (centres undefined)	.	?	0%	-9%	-18%	.
Cc1cccc(C(=O)N2CCCC(c3nc(-c4ccc(F)cc4)no3)C2)c1 (centres undefined)	-7%	13µM*	1%	2%	-22%	-6%
O=C(NC(=S)NCCc1ccccc1)c1ccccc1	3%	5%	-19%	18µM*	25%	?
N=C(N)Sc1nc(N2CCCCC2)nc(N2CCCCC2)n1	21%	16%	9%	10%[57.1 µM]	0%	14%
COC(=O)c1ccc(CNc2ccc(C(C)=O)cc2)cc1	.	.	3%	.	14%	.
Cc1nc(N2CCN(Cc3ccccc3)CC2)c(C#N)c2c1COC(C)(C)C2	-14%	11µM*	-9%	-12%	?	-24%
CC(=O)Nc1ccc(OCC(O)Cn2c3ccccc3c3ccccc32)cc1 (centres undefined)	-5%	?	28%	-18%	-16%	?
SMILES	Lassa entry inh	HCV inhibitor	RE007 growth inh	Sm TGR inh	FMDV inh	MARV entry inh
O=C1OC(c2cccc3c(F)cccc23)c2ccccc21 (centres undefined)	.	.	3%	.	-5%	.
FCCCOc1ccc(-c2ccnc(-c3ccccc3)n2)cc1	12%	?	-17%	13%	31%	-15%
C=C(C)COc1ccc(-c2n[nH]c(C)c2-c2ccc(OC)cc2)c(O)c1	?	?	?	14%	25µM*	?
Cc1ccc(-c2nnc(SCC(=O)N/N=C/c3ccc(C)s3)n2-c2ccccc2)cc1	16µM*	-16%	1%	-19%	0%	?
COc1ccc(NS(=O)(=O)c2cc(NC(=O)c3cc(F)c(F)c(F)c3F)ccc2N2CCCC2)cc1	.	?	-4%	1%	25%	.
Cc1ccc2c(C)c(C(=O)N(Cc3ccc(Cl)cc3)C3CCS(=O)(=O)C3)oc2c1 (centres undefined)	-29%[46.1 µM]	.	.	2%	-14%	-23%[46.1 µM]
CN([C@@H](Cc1ccc(OS(=O)(=O)c2cccc3cnccc23)cc1)C(=O)N1CCN(c2ccccc2)CC1)S(=O)(=O)c1cccc2cnccc12	?	2.8µM*	-8%	3%	-19%	?
O=S(=O)(O)CCS	.	18%	-13%[18.4 µM]	.	-7%	.
CC(=O)Nc1ccc(NC(=O)COC(=O)/C(=C/c2ccccc2)n2nnnc2C)cc1	?	-14%	8%	-11%	20µM*	?
CCN1CCN(c2ncnc3sc4c(c23)CCC(C)C4)CC1 (centres undefined)	.	?	0%	-10%	-8%	.
CCOc1ccc(CN(C)C(=O)c2ccc(S(=O)(=O)N(C)c3ccccc3OC)cc2)cc1	.	11µM*	5%	-14%	22µM*	.
CCCOc1ccc(C(=O)Nc2nc(C)c(Cc3ccc4c(c3)OCO4)s2)cc1	10%	3.5µM*	12%	6%	-19%	35%
O=C(NCCc1ccc(F)cc1)C(=O)NCC1CCCN1S(=O)(=O)c1ccccc1 (centres undefined)	7.1µM*	11µM*	2%	-1%	40µM*	?
COC(=O)c1c(NC(=O)CCCOc2ccc(C)cc2)sc2c1C(C(=O)OC)CC2 (centres undefined)	-7%[46.1 µM]	.	.	-4%	?	.
O=C(Nc1ccc(-c2nc3cccnc3s2)cc1)c1ccco1	.	?	-7%	?	27%	.
O=C1NC(=O)C(c2ccccc2[N+](=O)[O-])=C1Nc1ccc(O)c(Cl)c1	-2%	-17%	1%[18.4 µM]	7.1µM*	0%	64%
CN(CCOc1ccc(-c2ccn(S(=O)(=O)c3ccc(Cl)cc3)n2)cc1)c1ccccn1	?	1.1µM*	9%	0%	?	-25%
COc1ccc(-c2noc(C3CCCN(C(=O)c4ccccc4C)C3)n2)cc1 (centres undefined)	-29%[46.1 µM]	32µM*	-20%	-12%	-27%	?
COC(=O)c1cc(C(=O)N2CCN(c3ccccc3OC)CC2)cc([N+](=O)[O-])c1	-28%	-26%	7%	1%	-7%	?
O=S(=O)(c1ccccc1)c1nc(-c2ccco2)oc1NCCCn1ccnc1	9%	7%	-4%	40µM*	10%	12%
